Here are results for 40 molecules from ChEMBL document CHEMBL1157539, “Thousands of chemical starting points for antimalarial lead identification” (Nature, 2010).

For orientation: Inhibition means how much of the control response was suppressed. High values mean a strong effect, low ones a weak effect.

This test concerns Plasmodium falciparum. The test is described as follows: GSK_TCMDC: Inhibition of Plasmodium falciparum 3D7 in whole red blood cells, using parasite LDH activity as an index of growth. Test compounds present at 2uM. It counts as functional.
Consider `Cc1nc2nc(N)nc(N)c2c(C)c1Cc1ccccc1I.Cl`, for which the Inhibition is given as 96%. In the case of `Br.CCc1ccc(OCCCON2C(=N)N=C(N)NC2(C)C)cc1`, the Inhibition came out at 95%.

In turn, `CN(Cc1ccc(-c2ccc(C(F)(F)F)cc2)cc1)C(=O)Cn1c(CCc2cccc(F)c2F)nc(=O)c2ccc(N3CCN(CCN4CCCCC4)CC3)nc21.O=C(O)C(O)C(O)C(=O)O` gave an Inhibition of 100%. The figure for `CCOC(=O)c1c[nH]c2c(sc3cc(OC)ccc32)c1=O` is 96%; for `Cn1nccc1C(=O)NCCNCc1cccc(-c2ccc(-c3nc4cc(C(F)(F)F)ccc4[nH]3)cc2)c1.O=C(O)C(F)(F)F` it is 100%. The molecule `Cc1noc(-c2ccccc2)c1NC(=O)NC1CCN(CCCCCNC(=O)/C=C/c2ccc(Cl)c(Cl)c2)CC1` displayed an Inhibition of 93%. For the molecule `COc1ccc2ncc(F)c(CCN3CCC(NCc4cc(C)c5c(c4)OCCO5)CC3)c2n1.Cl`, the Inhibition is reported as 100%. The figure for `CCCN(Cc1nnc(-c2cccs2)o1)C(=O)CSc1nnnn1-c1cc(C)cc(C)c1` is 92%; for `Cc1nnsc1C(=O)Nc1cccc(-c2csc(-c3nc4ccccc4[nH]3)c2)c1` it is 94%; for `Cl.O=C(Nc1ccnc2ccccc12)NC1CCN(Cc2ccccc2)CC1` it is 96%. In turn, `O=C(Nc1cccc(CN2CCCN(Cc3ccc(O)cc3)CC2)c1)c1cccc(Cl)c1.O=C(O)C(F)(F)F` displayed an Inhibition of 96%. The molecule `CC(=O)Nc1ccc(CN(Cc2cccc(OC(C)(C)C)c2)Cc2ccc3c(c2)OCCO3)cc1` gave an Inhibition of 95%. With `Br.C[C@@H](COc1ccc(-c2ccccc2)cc1)CON1C(N)=NC(N)=NC1(C)C`, the Inhibition was found to be 96%. For `O=C(NCCN1CCC(NC(=O)c2ccc(-c3ccccn3)s2)CC1)c1cccc(C(F)(F)F)c1.O=C(O)C(F)(F)F`, the Inhibition is given as 97%.

`N#Cc1cccc(C(O)CN(Cc2ccccc2)Cc2ccccc2)c1` (stereo not given) came in with an Inhibition of 100%. In turn, `COc1ccccc1N1CCN(C(C(=O)NCc2cccc(F)c2)c2ccc(C)cc2)CC1` (stereo not given) showed an Inhibition of 94%. `Cc1cccc2nc(-c3ccc(-c4cccc(NC(=O)NCc5cccc(F)c5)c4)s3)[nH]c12` gave an Inhibition of 88%. With `O=C(Nc1cccc(CN2CCCN(Cc3ncc[nH]3)CC2)c1)c1cc2ccccc2s1.O=C(O)C(F)(F)F`, the Inhibition came out at 99%. The figure for `O=C(Nc1ccc(OC2CCN(Cc3ccc(F)cc3)C2)c(Cl)c1)c1ccc(F)cc1.O=C(O)C(F)(F)F` (stereo not given) is 96%; for `Cc1ccc(NC(=O)c2ccc3ncccc3c2)cc1OC1CCN(CCC(C)C)CC1.O=C(O)C(F)(F)F` it is 94%. Molecule `COc1ccc(-c2cccc(NC(=O)c3ccc(C#N)cc3)c2)cc1CN(C)CCN(C)C.O=C(O)C(F)(F)F` showed an Inhibition of 90%. In the case of `CC(C)(C)c1ccc(CNC(=O)COc2ccc(-c3nnc(-c4cccc([N+](=O)[O-])c4)o3)cc2[N+](=O)[O-])cc1`, the Inhibition was determined as 93%.

The molecule `N#Cc1cc(C(=O)Nc2ccccc2)c(N)nc1SCC(=O)Nc1ccc(Br)cc1` showed an Inhibition of 100%. `COc1ccc(Cn2c(Nc3cccc(C(F)(F)F)c3)nc3cc(C(=O)NCCN4CCCC4)ccc32)cc1Cl` displayed an Inhibition of 97%. `O=C(/C=C/c1cccc(Cl)c1)N1CCC(C(O)CN2CCC3(CC2)CN(C(=O)/C=C/c2cccc(Cl)c2)c2ccccc23)CC1` (stereo not given) registered an Inhibition of 91%.

In the case of `CC(C)C[C@H](NC(=O)c1ccc(F)cc1)C(=O)N[C@H](/C=N/NC(=O)c1ccccc1)CCc1ccccc1`, the Inhibition is 92%. The figure for `COc1c(C2CCN(CCCCNC(=O)c3noc(-c4ccc(C#N)cc4)n3)CC2)ccc2c1CCCC2` is 99%; for `Cc1ccc(Nc2nc(C)cc(Nc3cccc(C#N)c3)n2)cc1` it is 100%; for `CC(CN(C)C)C(=O)Nc1cccc(-c2ccc(-c3nc4ccccc4[nH]3)s2)c1` (stereo not given) it is 100%. With `Cc1ccc(S(=O)(=O)N(C)c2ccccc2C(=O)Nc2ccccc2Oc2ccccc2)cc1`, the Inhibition is reported as 98%. `COc1cc(NCCCNCc2cn(Cc3cc(Br)cc(Br)c3)c3ccccc23)nc2ccccc12` gave an Inhibition of 100%. The molecule `O=C(Cc1ccccc1)NC(c1ccccc1)c1ccc2cccnc2c1O` (stereo not given) had an Inhibition of 89%.

Turning to `Cc1cc(NCCc2ccccc2)nc(NC(=N)Nc2ccc(Cl)cc2)n1`, the Inhibition was 100%. Take `CCCCCCN1CCC(NCc2ccc(C(F)(F)F)cc2)CC1.O=C(O)C(F)(F)F`: the Inhibition is recorded as 100%.

Consider `Cc1ccc([S+]([O-])Cc2ccc(Cl)cc2)cc1` (stereo not given), for which the Inhibition came to 98%. On to `Cc1[nH]cnc1-c1cccc(NC(=O)c2cc3ccccc3s2)c1`, for which the Inhibition amounted to 99%.

In turn, `N#Cc1ccc(N2CCN(Cc3cccc(-c4cccc(-c5nc6cc(C(F)(F)F)ccc6[nH]5)c4)c3)CC2)nc1.O=C(O)C(F)(F)F` had an Inhibition of 99%. Take `CCC[C@@H]([C@@H](CC1CCCCC1)C(=O)N[C@H](C(=O)Nc1nccs1)C(C)(C)SCCNC(=O)OCC)N(O)C=O`: the Inhibition worked out at 99%. With `CN1CCC(C(=O)N(Cc2ccc(-c3ccc(CNCCc4ccc(S(C)(=O)=O)cc4)cn3)cc2)Cc2ccc3c(c2)OCO3)CC1.O=C(O)C(F)(F)F`, the Inhibition was 91%. Regarding `Nc1nc(N)c2c(ccc3c2ccn3C2C=CCCC2)n1` (stereo not given), the Inhibition was 94%.
